Data as given in PubChem BioAssay (Tox21).
Results filed as inconclusive are left out. Active and inactive are the calls of the source. Unless noted, the call rests on the fitted dose curve; in most records, active means well fitted curve in the direction sought with a large enough effect in the repeat runs; inconclusive means weak or mixed curves; inactive means no such curve, though single readings can be large; an effect the other way counts as inactive or inconclusive.

Experiments:
[1] = qHTS assay to identify aromatase inhibitors - cell viability counter screen (AID 743084);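 further: cells stimulated with testosterone during compound exposure; nearly all actives have a fitted effect of over 55% in size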
[2] = qHTS assay to identify small molecule that activate the aryl hydrocarbon receptor (AhR) signaling pathway - cell viability counter screen (AID 743086);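 further: HepG2 liver cells carrying the AhR DRE luciferase reporter; series mostly up to about 70 µM; nearly all actives have a fitted effect of over 45% in size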
Outline: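 HepG2-AhR-luc (HG2L7.5c1) cells, 4000/well, were preincubated 5 h at 37C, exposed to compound in qHTS format for 24 hr at 37C, then given CellTiter-Fluor for 30 min; viability was read as fluorescence in the reporter wells.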

[3] = biological target: Peroxisome proliferator-activated receptor gamma (Homo sapiens) (UniProt P37231); assay: qHTS assay to identify small molecule antagonists of the peroxisome proliferator-activated receptor gamma (PPARg) signaling pathway (AID 743191; calls by dose curve; further: series mostly up to about 63 µM; nearly all actives have a fitted effect of over 30% in size)
Outline: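 GeneBLAzer PPARg UAS-bla HEK293H cells carrying a UAS-driven beta-lactamase reporter were plated at 3000 cells/well, preincubated 5 h at 37C, then given compound for 17 h at 37C; LiveBLAzer B/G FRET substrate was read after 1 h at room temperature.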

[4] = qHTS assay to identify small molecule antagonists of the peroxisome proliferator-activated receptor gamma (PPARg) signaling pathway - cell viability counter screen (AID 743194); further: nearly all actives have a fitted effect of over 55% in size
Outline: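 PPARg-UAS-bla HEK293H cells were plated, rested 5 h at 37 C, then treated with compounds plus rosiglitazone (50 nM final) for 17 h at 37 C; viability was then read by CellTiter-Glo luminescence after 30 min at room temperature.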

[5] = qHTS assay for small molecule agonists of the antioxidant response element (ARE) signaling pathway (AID 743202; active means well fitted activation curve with a large enough effect in the signal ratio in the repeat runs, not every such curve was filed as active; the % refers to the signal ratio)
Outline: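 Following a 16 h, 37 C exposure of reporter HepG2 cells (ARE-driven beta-lactamase, 2,000 cells/well) to compounds, FRET substrate was applied for 2 h at room temperature and fluorescence intensity recorded.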

[6] = qHTS assay for small molecule agonists of the antioxidant response element (ARE) signaling pathway - cell viability counter screen (AID 743203; calls by dose curve; further: nearly all actives have a fitted effect of over 55% in size)
Outline: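 Luminescence read-out (CellTiter-Glo, 30 min at room temperature) measured cell viability in the same wells as the ARE beta-lactamase reporter. HepG2 ARE-bla cells were treated with compounds for 16 hrs at 37C/5% CO2.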

[7] = qHTS assay for small molecule activators of the heat shock response signaling pathway - cell viability counter screen (AID 743209); further: nearly all actives have a fitted effect of over 50% in size
Outline: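 HSE-bla HeLa; 1500 cells/well; overnight 37 C, 5% CO2; compound 5 h 37 C; LiveBLAzer B/G substrate 2.5 h RT; CellTiter-Glo 30 min RT; luminescence.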

[8] = qHTS assay to identify small molecule agonists of the peroxisome proliferator-activated receptor delta (PPARd) signaling pathway - cell viability counter screen (AID 743211); further: nearly all actives have a fitted effect of over 55% in size
Outline: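 PPARd-bla HEK293H cells (3000/well) were pre-incubated 5 h at 37 C, then exposed to compound for 17 h at 37 C. After 2 h with LiveBLAzer substrate, CellTiter-Glo was added to the same wells; luminescence read after 30 min at room temperature.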

[9] = qHTS assay to identify small molecule antagonists of the peroxisome proliferator-activated receptor delta (PPARd) signaling pathway - cell viability counter screen (AID 743213); further: nearly all actives have a fitted effect of over 50% in size
Outline: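 CellTiter-Glo was added to PPARd-bla HEK293H wells following 17 h compound treatment in the presence of 300 nM L165041. Luminescence was recorded after 30 min at room temperature.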

[10] = biological target: Peroxisome proliferator-activated receptor delta (Homo sapiens) (UniProt Q03181); assay: qHTS assay to identify small molecule antagonists of the peroxisome proliferator-activated receptor delta (PPARd) signaling pathway (AID 743215; active means well fitted inhibition curve with a large enough effect in the signal ratio in the repeat runs, not every such curve was filed as active; the % refers to the signal ratio;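 further: cells stimulated with agonist L165041 at 300 nM final during compound exposure; series mostly up to about 62 µM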)
Outline: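 HEK293H GeneBLAzer PPARd UAS-bla reporter cells; cpd + L165041 300 nM final, 17 h 37 C; LiveBLAzer B/G FRET substrate 2 h RT; fluorescence intensity read-out. Antagonist mode.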

[11] = qHTS assay to identify small molecule agonists of the farnesoid-X-receptor (FXR) signaling pathway - cell viability counter screen (AID 743218); further: nearly all actives have a fitted effect of over 45% in size
Outline: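 Luminescence from CellTiter-Glo, read after 30 min at RT, reports viability of GeneBLAzer FXR-UAS-bla HEK 293T cells treated 16 h with compounds in the wells used for the beta-lactamase reporter.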

[12] = qHTS assay to identify small molecule antagonists of the farnesoid-X-receptor (FXR) signaling pathway - cell viability counter screen (AID 743221; active means well fitted cell-killing curve with a large enough effect in the repeat runs, not every such curve was filed as active; further: nearly all actives have a fitted effect of over 50% in size)
Outline: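 GeneBLAzer FXR-UAS-bla HEK 293T cells, compound plus chenodeoxycholic acid (50 uM final), 16 h at 37 C. CellTiter-Glo added to the same wells after the beta-lactamase read; luminescence read after 30 min at room temperature as viability.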

[13] = biological target: Vitamin D3 receptor (Homo sapiens) (UniProt P11473); assay: qHTS assay to identify small molecule agonists of the vitamin D receptor (VDR) signaling pathway (AID 743222; calls by dose curve)
Outline: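 Beta-lactamase reporter readout (LiveBLAzer B/G FRET, 2 h RT) in VDR-bla cells after 16 h compound treatment at 37C, 5% CO2; cells pre-incubated 4 h before pin transfer of DMSO solutions.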

[14] = biological target: Vitamin D3 receptor (Homo sapiens) (UniProt P11473); assay: qHTS assay to identify small molecule antagonists of the vitamin D receptor (VDR) signaling pathway (AID 743223; active means well fitted inhibition curve with a large enough effect in the signal ratio in the repeat runs, not every such curve was filed as active; the % refers to the signal ratio)
Outline: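 VDR-bla cells were treated with compound plus 3 nM final 1alpha,25-dihydroxyvitamin D3 for 16 h at 37C. Beta-lactamase reporter read by B/G FRET substrate fluorescence after 2 h at room temperature. qHTS format.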

[15] = qHTS assay for small molecule activators of the heat shock response signaling pathway (AID 743210; active means well fitted activation curve with a large enough effect in the signal ratio in the repeat runs, with a control signal flat, not every such curve was filed as active; the % refers to the signal ratio; further: series mostly up to about 63 µM)
Outline: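 Heat shock element–beta-lactamase HeLa reporter cells; qHTS with compounds for 5 h at 37 C; detection by FRET substrate fluorescence after 2.5 h at RT.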

[16] = biological target: Bile acid receptor (Homo sapiens) (UniProt Q96RI1); assay: qHTS assay to identify small molecule antagonists of the farnesoid-X-receptor (FXR) signaling pathway (AID 743217; active means well fitted inhibition curve with a large enough effect in the signal ratio in the repeat runs, not every such curve was filed as active; the % refers to the signal ratio)
Outline: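 Read-out: beta-lactamase FRET fluorescence (LiveBLAzer B/G substrate, 2 h, room temperature) in GeneBLAzer FXR-UAS-bla HEK 293T cells. Compounds were co-dosed with 50 uM chenodeoxycholic acid (final) and incubated 16 h at 37 °C.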

[17] = biological target: Bile acid receptor (Homo sapiens) (UniProt Q96RI1); assay: qHTS assay to identify small molecule agonists of the farnesoid-X-receptor (FXR) signaling pathway (AID 743220; active means well fitted activation curve with a large enough effect in the signal ratio in the repeat runs, not every such curve was filed as active; the % refers to the signal ratio)
Outline: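 FXR-UAS-bla HEK 293T cells carrying a UAS-driven beta-lactamase reporter were plated for 5 h at 37C/5% CO2, then exposed to DMSO-dissolved Tox21 10K compounds for 16 h at 37C. A LiveBLAzer B/G FRET substrate was loaded for 2 h at room temperature before fluorescence reading.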

[18] = biological target: Peroxisome proliferator-activated receptor delta (Homo sapiens) (UniProt Q03181); assay: qHTS assay to identify small molecule agonists of the peroxisome proliferator-activated receptor delta (PPARd) signaling pathway (AID 743212; calls by dose curve)
Outline: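 Beta-lactamase reporter read by fluorescence (LiveBLAzer B/G FRET, 2 h, room temperature). Test agents, in DMSO, incubated at 37 C with PPARd-bla HEK293H cells.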

[19] = biological target: Peroxisome proliferator-activated receptor gamma (Homo sapiens) (UniProt P37231); assay: qHTS assay to identify small molecule agonists of the peroxisome proliferator-activated receptor gamma (PPARg) signaling pathway (AID 743094; active means well fitted activation curve with a large enough effect in the signal ratio in the repeat runs, not every such curve was filed as active; the % refers to the signal ratio)
Outline: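 HEK293H PPARg-bla cells, 5 h settle at 37C/5% CO2; compound (DMSO) 17 h, 37C; B/G FRET substrate 1 h RT; fluorescence intensity read-out. qHTS format.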

Measured: Potency

Vitamin D3 receptor (Homo sapiens), sequence (P11473 whole entry, looked up): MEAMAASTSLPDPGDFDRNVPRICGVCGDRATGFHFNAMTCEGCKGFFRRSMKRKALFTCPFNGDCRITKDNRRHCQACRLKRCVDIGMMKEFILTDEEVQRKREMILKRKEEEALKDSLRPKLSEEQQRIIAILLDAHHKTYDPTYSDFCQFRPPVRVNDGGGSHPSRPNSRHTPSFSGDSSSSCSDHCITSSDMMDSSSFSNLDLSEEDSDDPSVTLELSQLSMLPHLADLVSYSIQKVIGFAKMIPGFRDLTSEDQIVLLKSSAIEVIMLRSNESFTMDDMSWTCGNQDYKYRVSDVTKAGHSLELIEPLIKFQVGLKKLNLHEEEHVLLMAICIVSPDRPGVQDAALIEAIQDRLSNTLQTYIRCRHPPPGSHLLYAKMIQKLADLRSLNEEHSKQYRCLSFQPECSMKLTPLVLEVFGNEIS
Peroxisome proliferator-activated receptor gamma (Homo sapiens), sequence (P37231 whole entry, looked up): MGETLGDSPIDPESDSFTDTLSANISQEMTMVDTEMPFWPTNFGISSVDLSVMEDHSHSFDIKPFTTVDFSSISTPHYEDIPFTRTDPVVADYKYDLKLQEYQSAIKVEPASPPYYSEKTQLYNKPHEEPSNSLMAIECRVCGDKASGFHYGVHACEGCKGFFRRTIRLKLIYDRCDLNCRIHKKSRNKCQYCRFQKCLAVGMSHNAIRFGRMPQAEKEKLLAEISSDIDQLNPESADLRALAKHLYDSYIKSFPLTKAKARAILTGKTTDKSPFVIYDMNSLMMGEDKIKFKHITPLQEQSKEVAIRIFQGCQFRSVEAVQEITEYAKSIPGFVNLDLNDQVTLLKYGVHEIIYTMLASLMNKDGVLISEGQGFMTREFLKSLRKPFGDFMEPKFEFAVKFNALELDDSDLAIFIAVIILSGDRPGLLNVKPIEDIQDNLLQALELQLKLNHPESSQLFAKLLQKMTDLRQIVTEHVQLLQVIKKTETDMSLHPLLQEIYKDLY
Peroxisome proliferator-activated receptor delta (Homo sapiens), sequence (Q03181 whole entry, looked up): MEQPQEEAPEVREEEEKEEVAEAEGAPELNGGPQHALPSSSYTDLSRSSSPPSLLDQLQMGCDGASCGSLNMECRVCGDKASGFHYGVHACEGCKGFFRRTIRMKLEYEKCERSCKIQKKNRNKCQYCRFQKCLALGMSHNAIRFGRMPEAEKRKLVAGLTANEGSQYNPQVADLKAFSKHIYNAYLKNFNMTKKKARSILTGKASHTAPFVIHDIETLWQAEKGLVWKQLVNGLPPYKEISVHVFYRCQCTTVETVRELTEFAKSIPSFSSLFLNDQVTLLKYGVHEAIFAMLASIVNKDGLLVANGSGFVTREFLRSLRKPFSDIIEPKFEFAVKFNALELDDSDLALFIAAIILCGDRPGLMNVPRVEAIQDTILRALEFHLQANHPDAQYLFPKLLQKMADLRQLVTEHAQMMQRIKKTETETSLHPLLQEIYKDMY
Bile acid receptor (Homo sapiens), sequence (Q96RI1 whole entry, looked up): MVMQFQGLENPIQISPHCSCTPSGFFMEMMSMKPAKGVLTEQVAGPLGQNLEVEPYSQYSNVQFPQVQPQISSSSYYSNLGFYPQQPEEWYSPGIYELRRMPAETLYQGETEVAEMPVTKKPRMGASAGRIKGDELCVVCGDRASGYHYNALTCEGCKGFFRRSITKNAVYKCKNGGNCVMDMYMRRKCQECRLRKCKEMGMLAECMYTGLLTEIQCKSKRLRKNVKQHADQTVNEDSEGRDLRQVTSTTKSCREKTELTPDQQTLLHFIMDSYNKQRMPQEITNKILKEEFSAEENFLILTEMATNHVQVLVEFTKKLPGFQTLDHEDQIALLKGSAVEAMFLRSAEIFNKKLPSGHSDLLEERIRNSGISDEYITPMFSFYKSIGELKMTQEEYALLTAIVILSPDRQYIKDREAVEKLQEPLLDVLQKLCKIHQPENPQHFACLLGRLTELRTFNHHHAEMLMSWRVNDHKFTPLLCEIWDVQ

CCOc1ccc(NC(C)=O)cc1N
inactive: [1] | [2] | [3] | [4] | [5] | [6] | [7] | [8] | [9] | [10] | [11] | [12] | [13] | [14]

COC(=O)/C=C/C(C)=C\C=C\C(C)=C\C=C\C=C(C)\C=C\C=C(C)\C=C\C(=O)O
inactive: [1] | [2] | [4] | [6] | [7] | [15] | [8] | [9] | [16] | [11] | [17] | [12] | [13] | [14]

CC(C)(C(=O)O)c1ccc(C(O)CCCN2CCC(C(O)(c3ccccc3)c3ccccc3)CC2)cc1 (stereo not drawn)
inactive: [1] | [2] | [3] | [6] | [7] | [15] | [8] | [18] | [9] | [11] | [12] | [13]

C=Cc1ccc(C=C)cc1
inactive: [1] | [2] | [3] | [5] | [6] | [7] | [15] | [8] | [9] | [10] | [16] | [17] | [12] | [13]

CCCCCCCCNC
inactive: [1] | [2] | [19] | [4] | [5] | [6] | [7] | [15] | [8] | [18] | [10] | [16] | [11] | [17] | [12] | [13] | [14]

OCC(O)c1ccccc1 (stereo not drawn)
inactive: [1] | [2] | [4] | [5] | [6] | [7] | [15] | [8] | [18] | [9] | [10] | [11] | [12] | [13]

CC(C)=CCC/C(C)=C/C=N/O
inactive: [1] | [2] | [19] | [4] | [5] | [6] | [7] | [15] | [8] | [18] | [9] | [10] | [16] | [11] | [17] | [12] | [13] | [14]

CC(O)CN (stereo not drawn)
inactive: [1] | [2] | [19] | [4] | [5] | [6] | [7] | [8] | [9] | [12] | [13] | [14]

Cc1ccc(NC=O)c(C)c1
inactive: [1] | [2] | [19] | [4] | [5] | [6] | [7] | [15] | [8] | [18] | [9] | [10] | [16] | [11] | [17] | [12] | [13] | [14]
